{"source": "the antibiotic and cytotoxicity screens of Wong et al. (2023)", "note": "In all, about 39,000 compounds went through this assay and about 3,300 (8.5%) were called active. This is one part of a sample in which actives are shown more often than they occur.", "data": [{"test_system": "HepG2", "experiment": "cytotoxicity call (relative viability < 0.9)", "conditions": "10 µM", "values": [{"smiles": "CC[C@@H](C[C@@H](O)[C@@H](C)[C@H]1CC[C@H]2C3=CC(=O)[C@H]4[C@H](C)[C@@H](OC(=O)c5ccccc5)CC[C@]4(C)[C@H]3CC[C@]12C)C(C)C", "cytotoxicity call": "inactive"}, {"smiles": "C[C@@H]1CN([C@@H](C)CO)C(=O)c2cc(NS(=O)(=O)c3ccc(F)cc3)ccc2O[C@@H](C)CCCCO[C@@H]1CN(C)C(=O)Cc1ccccc1", "cytotoxicity call": "inactive"}, {"smiles": "C[C@H](CO)N1C[C@H](C)[C@@H](CN(C)Cc2ccc(Oc3ccccc3)cc2)Oc2c(NC(=O)CCCCCC(=O)Nc3ccccc3N)cccc2C1=O", "cytotoxicity call": "inactive"}, {"smiles": "CN(C)c1nc(SCC(N)=O)nc(N(C)C)n1", "cytotoxicity call": "inactive"}, {"smiles": "C[C@@H](N)c1nc2c(s1)CCCC2", "cytotoxicity call": "inactive"}, {"smiles": "C[C@H]1CN([C@@H](C)CO)C(=O)Cc2cc(NS(=O)(=O)c3ccccc3)ccc2O[C@@H]1CN(C)Cc1ccc(-c2ccccc2)cc1", "cytotoxicity call": "inactive"}, {"smiles": "COc1ccc(NC(=O)N(C)C[C@@H]2Oc3c(NC(=O)Nc4cccc5ccccc45)cccc3C(=O)N([C@H](C)CO)C[C@@H]2C)cc1", "cytotoxicity call": "inactive"}, {"smiles": "C[C@@H]1CN([C@H](C)CO)C(=O)c2cc(NC(=O)Nc3ccc(F)cc3)ccc2O[C@@H](C)CCCCO[C@H]1CN(C)C(=O)NC1CCCCC1", "cytotoxicity call": "inactive"}, {"smiles": "C[C@H]1CN([C@@H](C)CO)C(=O)Cc2cc(NC(=O)CCCCCC(=O)Nc3ccccc3N)ccc2O[C@@H]1CN(C)C(=O)Nc1cccc2ccccc12", "cytotoxicity call": "inactive"}, {"smiles": "CCCn1nc(C)c(CN)c1C", "cytotoxicity call": "inactive"}, {"smiles": "COc1ccc(NC(=O)N(C)C[C@H]2Oc3ccc(NC(=O)CCN4CCOCC4)cc3CC(=O)N([C@H](C)CO)C[C@H]2C)cc1", "cytotoxicity call": "inactive"}, {"smiles": "COc1ccc(NC(=O)N(C)C[C@H]2Oc3ccc(NC(=O)C4CC4)cc3CC(=O)N([C@H](C)CO)C[C@@H]2C)cc1", "cytotoxicity call": "inactive"}, {"smiles": "COc1ccc(NC(=O)Nc2cccc3c2O[C@H](CN(C)Cc2ccc(-c4ccccc4)cc2)[C@H](C)CN([C@@H](C)CO)C3=O)cc1", "cytotoxicity call": "active"}, {"smiles": "COC(=O)[C@@H](NC(=O)Cn1cc(COc2ccccc2/C=C(C)/C=C/C(=O)NO)nn1)c1ccccc1", "cytotoxicity call": "active"}, {"smiles": "Cc1ccc(S(=O)(=O)Nc2ccc3c(c2)C(=O)N([C@@H](C)CO)C[C@@H](C)[C@H](CN(C)S(=O)(=O)c2ccc(C)cc2)OCCCC[C@@H](C)O3)cc1", "cytotoxicity call": "active"}, {"smiles": "C[C@H](CO)N1C[C@H](C)[C@@H](CN(C)S(C)(=O)=O)Oc2c(NC(=O)NC3CCCCC3)cccc2C1=O", "cytotoxicity call": "inactive"}, {"smiles": "C[C@@H]1CCCCO[C@@H](CN(C)C(=O)Nc2cccc3ccccc23)[C@H](C)CN([C@H](C)CO)C(=O)c2cc(NS(C)(=O)=O)ccc2O1", "cytotoxicity call": "inactive"}, {"smiles": "O=C(c1cccs1)N1c2ccccc2Sc2ccccc21", "cytotoxicity call": "inactive"}, {"smiles": "COc1cccc(S(=O)(=O)N(C)C[C@H]2Oc3ncc(C#CC(C)C)cc3C(=O)N([C@H](C)CO)C[C@@H]2C)c1", "cytotoxicity call": "inactive"}, {"smiles": "COc1ccc([C@H]([C@H](Cc2ccccc2)OC(C)=O)N(C[C@@H](/C=C/c2ccccc2)CC(=O)N(C)C)[C@@H](Cc2ccccc2)C(OC)OC)cc1", "cytotoxicity call": "active"}, {"smiles": "C[C@@H]1CCCCO[C@H](CN(C)CC2CC2)[C@H](C)CN([C@@H](C)CO)C(=O)c2cc(NS(=O)(=O)c3cn(C)cn3)ccc2O1", "cytotoxicity call": "inactive"}, {"smiles": "Cl.Cl.N=C(NCCCCCCNC(=N)NC(=N)Nc1ccc(Cl)cc1)NC(=N)Nc1ccc(Cl)cc1", "cytotoxicity call": "active"}, {"smiles": "O=C(C[C@@H]1CC[C@H]2[C@@H](COC[C@H](O)CN2C(=O)c2ccc3c(c2)OCO3)O1)NCCN1CCCCC1", "cytotoxicity call": "inactive"}, {"smiles": "C[C@H]1CN([C@@H](C)CO)C(=O)c2cc(NC(=O)CCC(F)(F)F)ccc2O[C@H]1CN(C)Cc1ccc(Cl)c(Cl)c1", "cytotoxicity call": "inactive"}, {"smiles": "Cc1noc(C)c1S(=O)(=O)Nc1ccc2c(c1)C(=O)N([C@H](C)CO)C[C@H](C)[C@H](CN(C)Cc1ccc(C(F)(F)F)cc1)OCCCC[C@H](C)O2", "cytotoxicity call": "inactive"}, {"smiles": "CC(=O)N1CCO[C@H]2CCN(C(=O)c3ccn(C)n3)C[C@H]21", "cytotoxicity call": "inactive"}, {"smiles": "C[C@@H]1CN([C@@H](C)CO)C(=O)c2cc(N(C)C)ccc2O[C@@H](C)CCCCO[C@H]1CN(C)Cc1ccc(C(F)(F)F)cc1", "cytotoxicity call": "inactive"}, {"smiles": "C[C@H](CO)N1C[C@H](C)[C@@H](CN(C)S(=O)(=O)c2cccs2)Oc2c(NC(=O)CCCN(C)C)cccc2C1=O", "cytotoxicity call": "inactive"}, {"smiles": "COc1ccc(S(=O)(=O)N(C)C[C@H]2Oc3c(NS(C)(=O)=O)cccc3C(=O)N([C@@H](C)CO)C[C@H]2C)cc1", "cytotoxicity call": "inactive"}, {"smiles": "C[C@H]1CN([C@@H](C)CO)S(=O)(=O)c2ccc(C#CCC3CCCC3)cc2O[C@H]1CN(C)C(=O)CN(C)C", "cytotoxicity call": "active"}, {"smiles": "Nc1nc(F)nc2c1ncn2[C@@H]1O[C@H](CO)[C@@H](O)[C@H]1O", "cytotoxicity call": "active"}, {"smiles": "C[C@H]1CCCCO[C@H](CN(C)C(=O)Nc2cccc3ccccc23)[C@@H](C)CN([C@@H](C)CO)C(=O)c2cc(NC(=O)NC3CCCCC3)ccc2O1", "cytotoxicity call": "inactive"}, {"smiles": "CCN1CCCC[C@@H]1C(=O)O", "cytotoxicity call": "inactive"}, {"smiles": "C[C@H]1CN([C@@H](C)CO)C(=O)Cc2cc(NS(=O)(=O)c3cn(C)cn3)ccc2O[C@H]1CN(C)S(=O)(=O)c1ccc(F)cc1", "cytotoxicity call": "inactive"}, {"smiles": "C[C@@H]1CN([C@H](C)CO)C(=O)c2cc(NS(=O)(=O)c3ccccc3)ccc2O[C@H]1CN(C)C(=O)Nc1cccc2ccccc12", "cytotoxicity call": "inactive"}, {"smiles": "C[C@@H]1CN([C@@H](C)CO)C(=O)Cc2cc(NC(=O)Cc3cn(C)c4ccccc34)ccc2O[C@H]1CN(C)Cc1ccc(Cl)c(Cl)c1", "cytotoxicity call": "inactive"}, {"smiles": "COc1ccc(-c2cnc3c(c2)C(=O)N([C@H](C)CO)C[C@H](C)[C@H](CN(C)S(=O)(=O)c2ccc(C#N)cc2)O3)cc1", "cytotoxicity call": "inactive"}, {"smiles": "C[C@@H]1CN([C@H](C)CO)C(=O)c2ccccc2-c2ccccc2CO[C@H]1CN(C)C(=O)c1cc(Cl)cc(Cl)c1", "cytotoxicity call": "inactive"}, {"smiles": "Cc1ccc(S(=O)(=O)Nc2ccc3c(c2)C(=O)N([C@H](C)CO)C[C@H](C)[C@H](CN(C)S(=O)(=O)c2ccc(Cl)cc2)OCCCC[C@@H](C)O3)cc1", "cytotoxicity call": "inactive"}, {"smiles": "COC(=O)C(Cc1ccccc1)NC(=O)C(N)CC(=O)O", "note": "(stereo not given)", "cytotoxicity call": "inactive"}, {"smiles": "COc1ccc(S(=O)(=O)N2C[C@@H](O)COC[C@H]3O[C@H](CC(=O)NCCCN(C)C)CC[C@@H]32)cc1", "cytotoxicity call": "inactive"}, {"smiles": "CC1(C)C[C@H](c2nc(-c3ccccc3)cs2)CCS1", "cytotoxicity call": "active"}, {"smiles": "C[C@@H]1CCCCO[C@@H](CN(C)Cc2ccc(C(F)(F)F)cc2)[C@H](C)CN([C@@H](C)CO)C(=O)c2cc(NC(=O)Cc3ccccc3)ccc2O1", "cytotoxicity call": "inactive"}, {"smiles": "O=C(O)c1ccc(N[C@@H]2O[C@H](CO)[C@@H](O)[C@@H]2O)cc1", "cytotoxicity call": "inactive"}, {"smiles": "C[C@H](CO)N1C[C@H](C)[C@@H](CN(C)S(C)(=O)=O)Oc2ccc(NS(=O)(=O)c3ccccc3)cc2C1=O", "cytotoxicity call": "inactive"}, {"smiles": "C=C(/C=C\\CNS(=O)(=O)c1ccc(C)cc1)[C@H](O)[C@H]1CCCN1S(=O)(=O)c1ccccc1[N+](=O)[O-]", "cytotoxicity call": "inactive"}, {"smiles": "C[C@@H]1CCCCO[C@@H](CN(C)Cc2ccncc2)[C@H](C)CN([C@H](C)CO)C(=O)c2cc(NS(=O)(=O)c3ccc(Cl)cc3)ccc2O1", "cytotoxicity call": "inactive"}, {"smiles": "C[C@@H]1CN([C@@H](C)CO)C(=O)c2cc(-c3ccc(C(=O)N(C)C)cc3)cnc2O[C@@H]1CN(C)C(=O)c1cccnc1", "cytotoxicity call": "inactive"}, {"smiles": "CC1(C)OC2CC(=O)OCC23C1CC(=O)C1(C)C3CCC2(C)C(c3ccoc3)OC(=O)C3OC321", "note": "(stereo not given)", "cytotoxicity call": "inactive"}, {"smiles": "C[C@@H]1CN([C@@H](C)CO)C(=O)c2cccc(NS(=O)(=O)c3cn(C)cn3)c2O[C@@H]1CN(C)S(=O)(=O)c1cccs1", "cytotoxicity call": "inactive"}, {"smiles": "CCOC(=O)CN1CCN(C=O)CC1", "cytotoxicity call": "active"}, {"smiles": "C[C@@H]1CCCCO[C@@H](CN(C)C(=O)Nc2ccc(F)cc2)[C@@H](C)CN([C@H](C)CO)C(=O)c2cc(NS(=O)(=O)c3ccc(Cl)cc3)ccc2O1", "cytotoxicity call": "inactive"}, {"smiles": "C[C@@H]1CCCCO[C@@H](CN(C)C(=O)Nc2cccc3ccccc23)[C@H](C)CN([C@H](C)CO)C(=O)c2cc(NC(=O)Cc3ccccc3)ccc2O1", "cytotoxicity call": "inactive"}, {"smiles": "Cc1ccc(S(=O)(=O)Nc2ccc3c(c2)C(=O)N([C@@H](C)CO)C[C@H](C)[C@H](CN(C)C(=O)Nc2cccc4ccccc24)OCCCC[C@@H](C)O3)cc1", "cytotoxicity call": "inactive"}, {"smiles": "Cc1ccc(S(=O)(=O)Nc2cccc3c2O[C@@H](CN(C)S(=O)(=O)c2ccccc2)[C@H](C)CN([C@@H](C)CO)C3=O)cc1", "cytotoxicity call": "inactive"}, {"smiles": "C[C@@H]1CN([C@H](C)CO)C(=O)Cc2cc(NC(=O)CCC(F)(F)F)ccc2O[C@H]1CN(C)S(=O)(=O)c1cccs1", "cytotoxicity call": "inactive"}, {"smiles": "O=C(NC1CCC1)[C@H]1[C@H](CO)[C@H]2Cn3c(cccc3=O)[C@H]2N1CC1CCOCC1", "cytotoxicity call": "inactive"}, {"smiles": "N#CCC(=O)NCc1ccccn1", "cytotoxicity call": "inactive"}, {"smiles": "CC(C)NC(=O)Nc1cccc2c1O[C@@H](CN(C)C(=O)Nc1ccc3c(c1)OCO3)[C@@H](C)CN([C@@H](C)CO)C2=O", "cytotoxicity call": "inactive"}, {"smiles": "C[C@H](CO)N1C[C@H](C)[C@@H](CN(C)Cc2ccc3c(c2)OCO3)Oc2ccc(NC(=O)CCN3CCOCC3)cc2CC1=O", "cytotoxicity call": "inactive"}, {"smiles": "CCCNC(=O)N1C[C@@H](O)COC[C@@H]2O[C@@H](CC(=O)NCc3ccncn3)CC[C@H]21", "cytotoxicity call": "inactive"}, {"smiles": "C[C@H](CO)N1C[C@H](C)[C@H](CN(C)S(=O)(=O)c2ccc(F)cc2)Oc2ccc(NC(=O)c3ccncc3)cc2C1=O", "cytotoxicity call": "inactive"}, {"smiles": "N[C@@H]1CC[C@@H](c2ccc(Cl)c(Cl)c2)c2ccccc21", "cytotoxicity call": "active"}, {"smiles": "C[C@@H]1CN([C@H](C)CO)C(=O)c2cc(NS(=O)(=O)c3ccc(F)cc3)ccc2O[C@H]1CN(C)CC1CC1", "cytotoxicity call": "inactive"}, {"smiles": "O=C(C[C@@H]1C=C[C@H](NC(=O)c2cccc(F)c2)[C@@H](CO)O1)NCCN1CCCC1", "cytotoxicity call": "inactive"}]}]}
